From the supplement of paper PMC13380429

Test system: Vero E6 infected with SARS-CoV-2
Assay: inhibition of SARS-CoV-2 cytopathic effect; higher = more antiviral protection, active = above 15
Settings: 48 h

Measured: inhibition of SARS-CoV-2 cytopathic effect

N#CC(c1ccc(Cl)cc1)c1c(Cl)cc(-n2ncc(=O)[nH]c2=O)cc1Cl (stereo not given) [diclazuril]
inactive: 1 nM -4.3% | 8.33 nM -0.75% | 100 nM 0.27% | 833.33 nM 1.84% | 10000 nM 0.73%

CC(C)(C)c1ccc(C(=O)Nc2cn3cc(-n4ccnc4)ccc3n2)cc1
inactive: 1 nM 2.98% | 8.33 nM 0.55% | 100 nM 2.27% | 833.33 nM 2.13% | 10000 nM -0.45%

NCCCCCc1c[nH]cn1 [impentamine]
inactive: 1 nM -2.08% | 8.33 nM -1.69% | 100 nM -0.14% | 833.33 nM -0.52% | 10000 nM 0.02%

COc1cc(Nc2nc3ccccc3nc2NS(=O)(=O)c2ccc(NC(=O)c3ccc(C)c(OC)c3)cc2)cc(OC)c1
inactive: 1 nM 1.14% | 8.33 nM 4.37% | 100 nM 1.01% | 833.33 nM -1.67% | 10000 nM 0.57%

Cc1ccc(-c2nc3ccc(C)cn3c2CC(=O)N(C)C)cc1
inactive: 1 nM 0.77% | 8.33 nM 1.21% | 100 nM 0.45% | 833.33 nM 1.14% | 10000 nM -2.98%

CCOc1c(N2CCOCC2)cnn(C)c1=O [emorfazone]
inactive: 1 nM -7.19% | 8.33 nM -6.29% | 100 nM -2.95% | 833.33 nM -0.94% | 10000 nM 0.67%

CC(C)[C@@H]1CC[C@@H](C)C[C@H]1O [levomenthol]
inactive: 1 nM 0.46% | 8.33 nM -1.68% | 100 nM 1.02% | 833.33 nM 0.09% | 10000 nM -0.2%
